# The whole screen tested about 360,000 compounds, of which about 3,600 (1%) were called active. Only a selection was taken, and actives are over-represented in it overall. A number with no mark means an inactive call.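 The calls were made as follows: active = compounds whose plate-normalised and pattern-corrected inhibition of the luciferase reporter signal at the single screening dose is 50% or more; inactive = the rest.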
# Test: inhibitors of TROY-driven NF-kB signaling, primary screen, Q293 LMP1-TROYcd cells, NF-kB luciferase, uHTS (AID 1347056)
# Conditions: Q293 LMP1-TROYcd NF-kB luciferase reporter, 4 h; at 10 µM; stronger effect = higher value
row,Structure (SMILES),inhibition
1,COc1ccccc1NC(=S)N1CCN(C(c2ccccc2)c2ccccc2)CC1,16.1%
2,C/C(CC(=O)NC(C)(C)C)=N\NC(=O)c1ccco1,-29.8%
3,C=CCn1c(COc2ccccc2F)nnc1SCC(=O)N1CC(=O)Nc2ccccc21,-21.6%
4,CCOc1ccc(C(=O)Nc2cc(Cl)ccc2-n2cncn2)cc1OC,-3.58%
5,CCC1Nc2ncnc(N3CCN(c4ccccc4)CC3)c2N(Cc2ccc(Cl)cc2)C1=O (configuration not stated),18.3%
6,O=C(COC(=O)c1cccnc1Cl)NC(=O)NC1CCCCC1,-1.94%
7,CN(CCO)c1ccc(/C=N/Nc2nncc3ccccc23)cc1,-22.8%
8,C/C(=N\N(C)C)c1ccc(OCCOc2ccc([N+](=O)[O-])cc2)cc1,-19.4%
9,COc1ccc(/C=C2/SC(=O)N(CCCCCC(=O)Nc3ccccc3C(=O)O)C2=S)cc1,62.8% (active)
10,C=CC[n+]1c(-c2ccc(C)cc2)csc1NNC(=O)Nc1ccccc1,25.5%
11,CSc1nnc(NC(=O)c2nc(S(=O)(=O)Cc3ccc(C)cc3)ncc2Cl)s1,-5.7%
12,CC(C)C(C)(C#N)NC(=O)CSc1nncn1-c1ccccc1 (configuration not stated),-7.95%
13,O=C(Oc1ccc(-c2nc(-c3ccccn3)no2)cc1)c1ccccc1,60% (active)
14,CCOC(=O)c1c(-c2ccccc2)oc2cc(Br)c(O)c(C=O)c12,74.6% (active)
15,COc1ccc(C2/C(=C(/O)c3ccc4c(c3)CC(C)O4)C(=O)C(=O)N2Cc2ccncc2)cc1 (configuration not stated),-12.1%
16,CC(Nc1nc(N2CCCC2)nc2ccccc12)c1ccccc1 (configuration not stated),5.36%
17,O=C(/C=C/c1cnc2ccccc2n1)NC1CCCCCC1,-49.1%
18,Cc1ccc(-c2csc(NC(=O)Cn3[nH]c(=O)c4ccccc4c3=O)n2)cc1,55.9% (active)
19,COc1ccc(Br)cc1CN1CCN(C(=O)c2cccc(OC)c2OC)CC1,-1.16%
20,COc1ccc(C)cc1S(=O)(=O)NCCc1ccccc1,10.5%
21,CCOc1cc(/C=C(/C#N)c2ccc(Cl)cc2)cc(Cl)c1OCC(=O)O,70.8% (active)
22,Cc1cc(NS(=O)(=O)c2ccc(NC(=O)c3cccnc3)cc2)nc(C)n1,9.3%
23,O=C(COC(=O)c1ccc(O)cc1O)c1ccc2c(c1)OCCO2,1.99%
24,COc1ccc2nc(-c3ccccn3)ccc2c1,6.94%
25,FC(F)(F)COc1nc(N2CCCCC2)nc(N2CCNCC2)n1,-47.4%
26,O=c1c2ccccc2c(-c2ccc(F)cc2)nn1-c1ccc(C(F)(F)F)cc1,-12.3%
27,COc1ccc(C2=NO[C@@H]3C(=O)N(Cc4ccccc4)C(=O)[C@H]23)cc1OC,-14.4%

# — PubChem BioAssay AID1347056 (Sanford-Burnham Center for Chemical Genomics, 2019)
